Experimental data: PubChem BioAssay (EPA / NIEHS)
Results filed as inconclusive are left out. Activity calls are given as the source filed them. Rule for the calls, unless noted: active = hit-call score of the fitted dose curve at least 0.9, where 1 is the maximum; inactive = score below 0.9.

Assays:
[1] = BSK_3C_VCAM1: BioMAP Diversity Plus: 3C Assay for Vascular cell adhesion molecule 1 (VCAM1) Biomarker Activity (AID 2282999); settings: BioMAP 3C HUVEC, VCAM1 ELISA, cytokine-stimulated; actives raise or lower the signal
Outline: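 Activity fitted in both directions relative to DMSO, with ELISA measurement of the surface marker on primary HUVEC (3C) at 24 h post-treatment; parallel SRB staining (0.1% SRB, TCA-fixed, 560 nm) flagged overt cytotoxicity.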

[2] = BSK_4H_Eotaxin3: BioMAP Diversity Plus: 4H Assay for Eotaxin 3 Biomarker Activity (AID 2283000); settings: primary human endothelial cells (HUVEC); actives raise or lower the signal;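 for outcome: CCL26 protein level quantified by ELISA in parallel with SRB cytotoxicity check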
Outline: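 Chemicals were added to human umbilical vein endothelium cultures, and Eotaxin-3 was quantified by ELISA at 24 h. Values were derived by bidirectional fitting with DMSO serving as negative control and activity baseline.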

[3] = target: human Peroxisome Proliferator-activated Receptor delta (PPARd), PPARD (gene 5467) (UniProt Q03181); experiment: ATG_PPARd_TRANS: Attagene TRANS-FACTORIAL HepG2 Assay for human Peroxisome Proliferator-activated Receptor delta (PPARd) (AID 2283002; active = hit-call score of the fitted dose curve at least 0.9, where 1 is the maximum)
human Peroxisome Proliferator-activated Receptor delta (PPARd), PPARD (gene 5467), sequence (Q03181 whole entry, looked up): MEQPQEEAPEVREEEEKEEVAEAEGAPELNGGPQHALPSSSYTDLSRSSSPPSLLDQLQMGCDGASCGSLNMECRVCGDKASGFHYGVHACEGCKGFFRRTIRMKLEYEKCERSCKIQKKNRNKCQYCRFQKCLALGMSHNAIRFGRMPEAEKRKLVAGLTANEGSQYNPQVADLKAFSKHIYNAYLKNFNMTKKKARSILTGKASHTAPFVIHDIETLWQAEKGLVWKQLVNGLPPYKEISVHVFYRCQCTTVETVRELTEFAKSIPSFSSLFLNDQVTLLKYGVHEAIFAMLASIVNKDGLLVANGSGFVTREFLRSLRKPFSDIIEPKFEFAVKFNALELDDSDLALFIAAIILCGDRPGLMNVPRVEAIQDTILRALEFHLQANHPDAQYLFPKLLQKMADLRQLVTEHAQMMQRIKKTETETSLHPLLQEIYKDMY
Outline: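 Cell-based TRANS reporter: HepG2, transient MRTU transfection, 24 h exposure. Readout = reporter mRNA (RT-PCR/CE, 6-FAM). Gain-of-signal fit vs DMSO control.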

[4] = read-out: Intercellular Adhesion Molecule 1 (ICAM1), ICAM1 (gene 3383); experiment: BSK_3C_ICAM1: BioMAP Diversity Plus: 3C Assay for Intercellular Adhesion Molecule 1 (ICAM1) Biomarker Activity (AID 2283003); settings: primary human endothelial cells (HUVEC); actives raise or lower the signal
Outline: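 Using DMSO as baseline, bidirectional curve fitting was applied to ICAM-1 ELISA signals from HUVEC in the 3C system, measured 24 h after compound addition.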

[5] = target: human Retinoic Acid Receptor beta (RARb), RARB (gene 5915) (UniProt P10826); experiment: ATG_RARb_TRANS: Attagene TRANS-FACTORIAL HepG2 Assay for human Retinoic Acid Receptor beta (AID 2283004; active = hit-call score of the fitted dose curve at least 0.9, where 1 is the maximum)
Outline: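 Transient transfection of HepG2 with multiple reporter units → chemical dosing, 24 h → total RNA isolation → RT with oligo(dT) → reporter-specific PCR, 6-FAM primer extension, HpaI digest → capillary electrophoresis. Positive direction vs DMSO control.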

[6] = target: Retinoic acid receptor alpha (Homo sapiens) (UniProt P10276); experiment: ATG_RARa_TRANS: Attagene TRANS-FACTORIAL HepG2 Assay for human Retinoic Acid Receptor alpha (RARa) (AID 2283005; active = hit-call score of the fitted dose curve at least 0.9, where 1 is the maximum)
Retinoic acid receptor alpha (Homo sapiens), sequence (P10276 whole entry, looked up, the tested form may be a part): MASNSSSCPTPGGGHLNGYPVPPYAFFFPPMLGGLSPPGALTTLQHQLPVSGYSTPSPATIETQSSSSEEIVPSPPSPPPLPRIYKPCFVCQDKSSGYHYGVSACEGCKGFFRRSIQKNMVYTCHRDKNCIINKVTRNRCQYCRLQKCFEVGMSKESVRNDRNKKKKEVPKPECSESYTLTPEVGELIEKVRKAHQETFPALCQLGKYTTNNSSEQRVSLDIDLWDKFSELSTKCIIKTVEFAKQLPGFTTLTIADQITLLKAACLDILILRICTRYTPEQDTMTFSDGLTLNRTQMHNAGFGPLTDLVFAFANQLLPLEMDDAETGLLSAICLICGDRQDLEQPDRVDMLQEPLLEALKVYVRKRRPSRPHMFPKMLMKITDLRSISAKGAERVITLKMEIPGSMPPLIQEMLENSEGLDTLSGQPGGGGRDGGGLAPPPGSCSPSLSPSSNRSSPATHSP
Outline: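 Reporter transcripts, measured by RT-PCR with fluorescent labeling and capillary electrophoresis after 24 h dosing, reflect activity of an exogenous human RARa–GAL4 fusion in transiently transfected HepG2. Fitted for increase relative to DMSO.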

[7] = BSK_3C_Proliferation: Cell Proliferation Assessment in the BioMAP Diversity Plus: 3C Assay (AID 2283006); settings: primary human endothelial cells (HUVEC);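 for AC50: potency may reflect either rise or fall in cell number versus DMSO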
Outline: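 Measured here: sulforhodamine B (0.1%) staining of TCA-fixed sub-confluent umbilical vein endothelial cultures 48 h post-dosing, absorbance 560 nm. DMSO served as negative control and baseline; both signal gain and loss were modelled.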

[8] = target: human Retinoic Acid Receptor gamma (RARg), RARG (gene 5916) (UniProt P13631); experiment: ATG_RARg_TRANS: Attagene TRANS-FACTORIAL HepG2 Assay for human Retinoic Acid Receptor gamma (RARg) (AID 2283009; active = hit-call score of the fitted dose curve at least 0.9, where 1 is the maximum)
human Retinoic Acid Receptor gamma (RARg), RARG (gene 5916), sequence (P13631 whole entry, looked up, the tested form may be a part): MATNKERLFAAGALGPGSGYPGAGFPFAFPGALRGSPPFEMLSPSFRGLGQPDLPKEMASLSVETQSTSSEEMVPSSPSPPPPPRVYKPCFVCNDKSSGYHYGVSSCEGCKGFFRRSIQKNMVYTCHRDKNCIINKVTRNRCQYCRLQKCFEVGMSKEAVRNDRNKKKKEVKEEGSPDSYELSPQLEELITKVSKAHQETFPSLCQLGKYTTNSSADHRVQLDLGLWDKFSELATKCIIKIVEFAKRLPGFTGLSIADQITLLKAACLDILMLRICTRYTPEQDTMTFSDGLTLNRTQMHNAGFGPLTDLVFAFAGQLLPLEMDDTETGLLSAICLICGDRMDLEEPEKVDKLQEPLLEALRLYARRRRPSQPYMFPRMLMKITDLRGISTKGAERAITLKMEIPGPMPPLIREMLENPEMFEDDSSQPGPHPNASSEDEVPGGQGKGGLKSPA
Outline: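 Gain-of-signal relative to DMSO is reported from fluorescent capillary electrophoresis of RT-PCR reporter products. These came from HepG2 cells expressing transfected RARg-GAL4 chimeras with UAS reporters, harvested 24 h after dosing.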

[9] = target: Retinoic acid receptor RXR-alpha (Homo sapiens) (UniProt P19793); experiment: ATG_RXRa_TRANS: Attagene TRANS-FACTORIAL HepG2 Assay for human Retinoid X Receptor alpha (RXRa) (AID 2283012; active = hit-call score of the fitted dose curve at least 0.9, where 1 is the maximum)
Retinoic acid receptor RXR-alpha (Homo sapiens), sequence (P19793 whole entry, looked up, the tested form may be a part): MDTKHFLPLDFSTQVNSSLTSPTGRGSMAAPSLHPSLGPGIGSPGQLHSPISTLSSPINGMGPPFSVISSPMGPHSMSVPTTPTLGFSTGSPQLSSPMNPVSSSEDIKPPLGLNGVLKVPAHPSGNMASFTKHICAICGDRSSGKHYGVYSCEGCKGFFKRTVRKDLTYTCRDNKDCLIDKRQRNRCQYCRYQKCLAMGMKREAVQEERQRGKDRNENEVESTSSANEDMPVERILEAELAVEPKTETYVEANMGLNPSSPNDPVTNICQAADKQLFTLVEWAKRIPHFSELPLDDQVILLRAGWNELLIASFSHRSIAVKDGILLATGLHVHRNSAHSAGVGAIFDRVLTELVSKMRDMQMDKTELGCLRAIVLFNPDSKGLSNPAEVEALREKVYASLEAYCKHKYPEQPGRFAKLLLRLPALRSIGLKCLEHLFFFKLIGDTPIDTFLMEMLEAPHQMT
Outline: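 Chimeric NR-GAL4 trans-activation in HepG2, 24 h treatment; reporter transcripts quantified by fluorescence on capillary electrophoresis, analysed for upward change from DMSO.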

[10] = target: human Retinoid X Receptor beta (RXRb), RXRB (gene 6257) (UniProt P28702); experiment: ATG_RXRb_TRANS: Attagene TRANS-FACTORIAL HepG2 Assay for human Retinoid X Receptor beta (RXRb) (AID 2283013; active = hit-call score of the fitted dose curve at least 0.9, where 1 is the maximum)
human Retinoid X Receptor beta (RXRb), RXRB (gene 6257), sequence (P28702 whole entry, looked up, the tested form may be a part): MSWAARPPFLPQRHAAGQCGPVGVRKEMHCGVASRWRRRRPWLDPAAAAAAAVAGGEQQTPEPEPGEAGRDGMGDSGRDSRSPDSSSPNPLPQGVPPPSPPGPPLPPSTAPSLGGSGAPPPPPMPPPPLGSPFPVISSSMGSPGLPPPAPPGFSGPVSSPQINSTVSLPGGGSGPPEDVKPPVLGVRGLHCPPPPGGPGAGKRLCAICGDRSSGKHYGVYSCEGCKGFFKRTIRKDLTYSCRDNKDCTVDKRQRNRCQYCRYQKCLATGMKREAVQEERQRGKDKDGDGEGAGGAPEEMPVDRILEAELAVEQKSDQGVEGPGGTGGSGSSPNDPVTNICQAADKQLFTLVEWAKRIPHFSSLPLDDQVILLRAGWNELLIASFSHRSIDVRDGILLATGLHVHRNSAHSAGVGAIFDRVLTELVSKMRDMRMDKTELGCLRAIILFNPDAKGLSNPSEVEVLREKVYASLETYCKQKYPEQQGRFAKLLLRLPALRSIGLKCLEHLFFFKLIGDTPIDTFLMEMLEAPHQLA
Outline: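 After a 24 h incubation with test chemical, transfected HepG2 cells carrying NR-Gal4 fusions and GAL4-UAS reporter transcription units yield RNA whose reporter cDNA is FAM-labelled, HpaI-cut and sized by capillary electrophoresis; increases over DMSO are scored.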

[11] = read-out: E-selectin (Homo sapiens) (UniProt P16581); experiment: BSK_3C_Eselectin: BioMAP Diversity Plus: 3C Assay for Eselectin Biomarker Activity (AID 2283015); settings: primary human endothelial cells (HUVEC); actives raise or lower the signal;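 for outcome: cell surface E-selectin protein quantified by ELISA 24 h after dosing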
Outline: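 ELISA read-out of E-selectin on endothelial monolayers after 24 h chemical treatment. Human umbilical vein primary cells served as the system, with DMSO defining baseline activity for bidirectional fitting.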

[12] = read-out: Interleukin-1 alpha (IL1a), IL1A (gene 3552); experiment: BSK_BE3C_IL1a: BioMAP Diversity Plus: BE3C Assay for Interleukin-1 alpha (IL1a) Biomarker Activity (AID 2283016); settings: primary human bronchial epithelial cells; actives raise or lower the signal
Outline: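 Measured in human lung primary bronchial epithelial cells: IL-1a by ELISA at 24 h after dosing, with bidirectional fitting against DMSO.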

[13] = read-out: Monocyte Chemoattractant Protein-1 (MCP1), CCL2 (gene 6347); experiment: BSK_3C_MCP1: BioMAP Diversity Plus: 3C Assay for Monocyte Chemoattractant Protein-1 (MCP1) Biomarker Activity (AID 2283017); settings: primary human endothelial cells (HUVEC); actives raise or lower the signal
Outline: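 ELISA read-out of MCP-1 from human umbilical vein endothelial cell cultures harvested 24 h post-dosing. Gain or loss of signal was fitted relative to DMSO.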

[14] = read-out: Monocyte Chemoattractant Protein-1 (MCP1), CCL2 (gene 6347); experiment: BSK_4H_MCP1: BioMAP Diversity Plus: 4H Assay for Monocyte Chemoattractant Protein-1 (MCP1) Biomarker Activity (AID 2283018); settings: primary human endothelial cells (HUVEC); actives raise or lower the signal
Outline: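 Primary human umbilical vein endothelium is exposed to chemical for 24 h before MCP-1 is assayed by ELISA. Concentration-response fitted bidirectionally relative to DMSO.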

[15] = target: Nuclear receptor subfamily 1 group I member 2 (Homo sapiens) (UniProt O75469); experiment: ATG_PXR_TRANS: Attagene TRANS-FACTORIAL HepG2 Assay for human Pregnane X Receptor (PXR) (AID 2283008; active = hit-call score of the fitted dose curve at least 0.9, where 1 is the maximum)
Nuclear receptor subfamily 1 group I member 2 (Homo sapiens), sequence (O75469 whole entry, looked up, the tested form may be a part): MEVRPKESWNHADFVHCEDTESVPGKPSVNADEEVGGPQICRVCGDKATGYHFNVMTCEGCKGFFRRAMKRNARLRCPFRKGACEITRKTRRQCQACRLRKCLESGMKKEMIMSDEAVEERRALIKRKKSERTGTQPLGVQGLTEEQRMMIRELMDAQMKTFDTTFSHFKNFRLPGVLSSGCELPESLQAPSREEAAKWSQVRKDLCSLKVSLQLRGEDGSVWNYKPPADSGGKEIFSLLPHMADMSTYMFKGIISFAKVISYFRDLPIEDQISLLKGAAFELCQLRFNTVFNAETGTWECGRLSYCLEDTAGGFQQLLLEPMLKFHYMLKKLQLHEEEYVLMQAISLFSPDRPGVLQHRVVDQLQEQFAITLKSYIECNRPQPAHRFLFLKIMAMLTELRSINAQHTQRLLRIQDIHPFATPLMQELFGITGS
Outline: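 Transient HepG2 transfectants carrying multiplexed reporter transcription units; PXR activity read through a Gal4 chimera. 24 h exposure. RT-PCR/CE fluorescence; upward curve fit referenced to DMSO.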

[16] = target: human Thyroid Receptor alpha (THRa1), THRA (gene 7067) (UniProt P10827); experiment: ATG_THRa1_TRANS: Attagene TRANS-FACTORIAL HepG2 Assay for human Thyroid Receptor alpha (THRa1) (AID 2283014; active = hit-call score of the fitted dose curve at least 0.9, where 1 is the maximum)
human Thyroid Receptor alpha (THRa1), THRA (gene 7067), sequence (P10827 whole entry, looked up, the tested form may be a part): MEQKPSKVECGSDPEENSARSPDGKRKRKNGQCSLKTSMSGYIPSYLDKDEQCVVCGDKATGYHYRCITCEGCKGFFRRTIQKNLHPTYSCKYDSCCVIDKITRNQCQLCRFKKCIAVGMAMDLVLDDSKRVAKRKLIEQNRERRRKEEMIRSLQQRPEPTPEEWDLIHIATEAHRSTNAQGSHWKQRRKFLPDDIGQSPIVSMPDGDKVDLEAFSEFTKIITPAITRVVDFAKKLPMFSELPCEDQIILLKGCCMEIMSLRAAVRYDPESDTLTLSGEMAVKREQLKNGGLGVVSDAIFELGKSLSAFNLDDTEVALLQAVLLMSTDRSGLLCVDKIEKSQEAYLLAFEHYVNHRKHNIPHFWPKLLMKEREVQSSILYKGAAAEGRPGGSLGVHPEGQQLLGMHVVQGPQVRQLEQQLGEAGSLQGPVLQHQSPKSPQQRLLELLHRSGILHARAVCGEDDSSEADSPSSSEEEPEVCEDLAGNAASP
Outline: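 Reporter transcript induction, read by capillary electrophoresis of 6-FAM-labelled RT-PCR products, reflects activity of a transfected THRa1-Gal4 fusion in HepG2 liver cells. Cells were dosed for 24 h; activity was fitted in the positive direction against DMSO.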

[17] = target: Peroxisome proliferator-activated receptor gamma (Homo sapiens) (UniProt P37231); experiment: ATG_PPARg_TRANS: Attagene TRANS-FACTORIAL HepG2 Assay for human Peroxisome Proliferator-activated Receptor-gamma (PPARg) (AID 2283007; active = hit-call score of the fitted dose curve at least 0.9, where 1 is the maximum)
Peroxisome proliferator-activated receptor gamma (Homo sapiens), sequence (P37231 whole entry, looked up, the tested form may be a part): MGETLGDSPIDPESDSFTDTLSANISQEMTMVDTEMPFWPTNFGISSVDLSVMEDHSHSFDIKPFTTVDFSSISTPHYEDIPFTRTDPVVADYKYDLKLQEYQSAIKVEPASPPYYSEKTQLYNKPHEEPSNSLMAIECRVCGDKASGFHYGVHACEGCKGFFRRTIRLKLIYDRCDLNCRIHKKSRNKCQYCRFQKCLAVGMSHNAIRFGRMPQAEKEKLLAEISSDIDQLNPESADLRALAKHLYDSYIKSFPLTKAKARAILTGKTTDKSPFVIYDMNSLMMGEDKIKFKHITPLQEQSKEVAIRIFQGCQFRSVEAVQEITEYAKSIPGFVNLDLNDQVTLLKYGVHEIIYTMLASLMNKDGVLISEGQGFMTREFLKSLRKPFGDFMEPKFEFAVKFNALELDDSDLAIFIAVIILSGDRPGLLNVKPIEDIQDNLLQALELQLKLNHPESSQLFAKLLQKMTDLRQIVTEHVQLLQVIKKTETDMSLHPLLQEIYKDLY
Outline: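 Transient transfection of HepG2 with GAL4-UAS-driven reporter units; chemical dosing 24 h; total RNA → oligo(dT) RT → PCR with reporter primers → 6-FAM primer extension → HpaI digest 2 h 37 C → capillary electrophoresis. Positive direction vs DMSO.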

[18] = target: human RAR-related Orphan Receptor gamma (RORg), RORC (gene 6097) (UniProt P51449); experiment: ATG_RORg_TRANS: Attagene TRANS-FACTORIAL HepG2 Assay for human RAR-related Orphan Receptor gamma (RORg) (AID 2283011; active = hit-call score of the fitted dose curve at least 0.9, where 1 is the maximum)
human RAR-related Orphan Receptor gamma (RORg), RORC (gene 6097), sequence (P51449 whole entry, looked up, the tested form may be a part): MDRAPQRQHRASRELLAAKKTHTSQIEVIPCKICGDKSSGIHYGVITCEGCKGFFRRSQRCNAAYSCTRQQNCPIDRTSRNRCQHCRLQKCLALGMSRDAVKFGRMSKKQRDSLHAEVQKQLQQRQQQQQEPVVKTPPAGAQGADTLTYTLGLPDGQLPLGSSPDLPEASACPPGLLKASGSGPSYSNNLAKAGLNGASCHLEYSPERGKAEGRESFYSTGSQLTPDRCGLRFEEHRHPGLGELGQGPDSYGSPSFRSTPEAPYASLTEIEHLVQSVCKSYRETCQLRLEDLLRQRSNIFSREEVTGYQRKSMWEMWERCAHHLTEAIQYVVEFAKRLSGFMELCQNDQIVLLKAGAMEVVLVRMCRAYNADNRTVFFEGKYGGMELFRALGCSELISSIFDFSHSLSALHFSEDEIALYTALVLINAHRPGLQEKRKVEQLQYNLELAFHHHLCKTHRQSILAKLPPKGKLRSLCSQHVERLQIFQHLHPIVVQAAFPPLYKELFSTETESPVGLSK
Outline: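 First, HepG2 liver cells were transfected with GAL4-UAS-driven reporter constructs and the RORg-Gal4 fusion. Next, they were treated with chemical for 24 h. Finally, reporter mRNA was quantified by RT-PCR and capillary electrophoresis, with upward activity fitted against DMSO.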

[19] = target: human RAR-related Orphan Receptor beta (RORb), RORB (gene 6096) (UniProt Q92753); experiment: ATG_RORb_TRANS: Attagene TRANS-FACTORIAL HepG2 Assay for human RAR-related Orphan Receptor beta (RORb) (AID 2283010; active = hit-call score of the fitted dose curve at least 0.9, where 1 is the maximum)
Outline: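 Multiplexed transcription-factor reporter assay: HepG2 cells transiently carrying NR-Gal4/GAL4-UAS constructs, 24 h treatment, mRNA quantified by RT-PCR plus capillary electrophoresis fluorescence; activity scored as induction over DMSO.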

E-selectin (Homo sapiens), sequence (P16581 whole entry, looked up): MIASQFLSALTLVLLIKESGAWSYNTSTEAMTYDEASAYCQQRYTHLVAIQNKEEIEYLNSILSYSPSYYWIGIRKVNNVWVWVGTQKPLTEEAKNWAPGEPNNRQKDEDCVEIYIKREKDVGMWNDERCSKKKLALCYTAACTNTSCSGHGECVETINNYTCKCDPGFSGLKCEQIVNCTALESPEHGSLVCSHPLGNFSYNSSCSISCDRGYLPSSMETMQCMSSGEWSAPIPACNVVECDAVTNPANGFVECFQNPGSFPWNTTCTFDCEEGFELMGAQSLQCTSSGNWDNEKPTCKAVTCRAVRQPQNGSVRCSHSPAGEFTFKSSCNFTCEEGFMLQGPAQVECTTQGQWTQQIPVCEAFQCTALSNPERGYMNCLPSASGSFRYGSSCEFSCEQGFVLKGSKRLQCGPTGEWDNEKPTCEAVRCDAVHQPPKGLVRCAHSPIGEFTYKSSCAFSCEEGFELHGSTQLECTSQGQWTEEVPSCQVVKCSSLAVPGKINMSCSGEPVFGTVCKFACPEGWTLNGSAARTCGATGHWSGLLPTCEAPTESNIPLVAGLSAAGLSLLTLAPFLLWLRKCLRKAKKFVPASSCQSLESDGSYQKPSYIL

## ClCC(Cl)CCl
[1]
  outcome: inactive
[2]
  outcome: inactive
[3]
  outcome: inactive
[4]
  outcome: inactive
[5]
  outcome: inactive
[6]
  outcome: inactive
[7]
  outcome: inactive
[8]
  outcome: inactive
[9]
  outcome: inactive
[10]
  outcome: inactive
[11]
  outcome: inactive
[12]
  outcome: inactive
[13]
  outcome: inactive
[14]
  outcome: inactive

## O=S(=O)(c1ccc(Cl)cc1)c1ccc(Cl)cc1
[1]
  outcome: inactive
[2]
  outcome: inactive
[3]
  outcome: inactive
[4]
  outcome: inactive
[7]
  outcome: inactive
[15]
  AC50: 7 µM (active)
[9]
  outcome: inactive
[16]
  outcome: inactive
[11]
  outcome: inactive
[12]
  outcome: inactive
[13]
  outcome: inactive
[14]
  outcome: inactive

## ClC(Cl)=C(Cl)C(Cl)=C(Cl)Cl
[1]
  AC50: 29.2 µM (active)
[2]
  AC50: 36.9 µM (active)
[3]
  outcome: inactive
[4]
  AC50: 34 µM (active)
[7]
  AC50: 14.3 µM (active)
[17]
  outcome: inactive
[15]
  outcome: inactive
[8]
  outcome: inactive
[18]
  outcome: inactive
[9]
  outcome: inactive
[10]
  outcome: inactive
[16]
  outcome: inactive
[11]
  AC50: 14.5 µM (active)
[12]
  AC50: 36.7 µM (active)
[13]
  AC50: 31.4 µM (active)
[14]
  AC50: 31.6 µM (active)

## O=C(O)CCC(F)(C(F)(F)F)C(F)(F)F
[1]
  outcome: inactive
[2]
  outcome: inactive
[4]
  outcome: inactive
[7]
  outcome: inactive
[11]
  outcome: inactive
[12]
  outcome: inactive
[13]
  outcome: inactive
[14]
  outcome: inactive

## CCOP(=S)(OCC)SCSP(=S)(OCC)OCC
[1]
  outcome: inactive
[2]
  outcome: inactive
[4]
  outcome: inactive
[5]
  outcome: inactive
[6]
  outcome: inactive
[7]
  outcome: inactive
[15]
  AC50: 0.168 µM (active)
[8]
  outcome: inactive
[9]
  outcome: inactive
[10]
  AC50: 12.4 µM (active)
[16]
  outcome: inactive
[11]
  outcome: inactive
[12]
  outcome: inactive
[13]
  outcome: inactive
[14]
  outcome: inactive

## CCCCC(CC)CO[N+](=O)[O-] (centres undefined)
[1]
  outcome: inactive
[2]
  AC50: 30.4 µM (active)
[3]
  outcome: inactive
[4]
  outcome: inactive
[7]
  AC50: 30.8 µM (active)
[15]
  outcome: inactive
[9]
  outcome: inactive
[10]
  AC50: 99.5 µM (active)
[11]
  AC50: 35.8 µM (active)
[12]
  outcome: inactive
[13]
  outcome: inactive
[14]
  AC50: 20 µM (active)

## CCNc1nc(NC(C)(C)C)nc(SC)n1
[1]
  outcome: inactive
[2]
  outcome: inactive
[3]
  outcome: inactive
[4]
  outcome: inactive
[7]
  outcome: inactive
[17]
  AC50: 29.5 µM (active)
[15]
  AC50: 2.02 µM (active)
[9]
  outcome: inactive
[10]
  AC50: 15.5 µM (active)
[16]
  outcome: inactive
[11]
  outcome: inactive
[12]
  outcome: inactive
[13]
  outcome: inactive
[14]
  outcome: inactive

## OCc1ccco1
[1]
  outcome: inactive
[2]
  outcome: inactive
[4]
  outcome: inactive
[7]
  AC50: 19.8 µM (active)
[17]
  AC50: 39.7 µM (active)
[15]
  outcome: inactive
[19]
  outcome: inactive
[18]
  outcome: inactive
[9]
  outcome: inactive
[11]
  outcome: inactive
[12]
  outcome: inactive
[13]
  outcome: inactive
[14]
  outcome: inactive
